Experimental data reported in PMC7862700, “An all-to-all approach to the identification of sequence-specific readers for epigenetic DNA modifications on cytosine”.

Key:
Experiment in all cases: DAPPL (digital affinity profiling via proximity ligation, sequencing); 10 mM Tris-HCl pH 7.5, 50 mM NaCl, 1 mM DTT, 4% glycerol, room temperature, 30 min; GST-TFs on glutathione beads, 16-mer random dsDNA library, 0.1% formaldehyde crosslink after washing; high values mean tight binding
Details in all cases: protein: recombinant; tags: N-terminal GST; dsDNA, one strand shown
ERF = molecular target: T1, ERF (Homo sapiens, UniProt P50548 1-548)
T1 sequence: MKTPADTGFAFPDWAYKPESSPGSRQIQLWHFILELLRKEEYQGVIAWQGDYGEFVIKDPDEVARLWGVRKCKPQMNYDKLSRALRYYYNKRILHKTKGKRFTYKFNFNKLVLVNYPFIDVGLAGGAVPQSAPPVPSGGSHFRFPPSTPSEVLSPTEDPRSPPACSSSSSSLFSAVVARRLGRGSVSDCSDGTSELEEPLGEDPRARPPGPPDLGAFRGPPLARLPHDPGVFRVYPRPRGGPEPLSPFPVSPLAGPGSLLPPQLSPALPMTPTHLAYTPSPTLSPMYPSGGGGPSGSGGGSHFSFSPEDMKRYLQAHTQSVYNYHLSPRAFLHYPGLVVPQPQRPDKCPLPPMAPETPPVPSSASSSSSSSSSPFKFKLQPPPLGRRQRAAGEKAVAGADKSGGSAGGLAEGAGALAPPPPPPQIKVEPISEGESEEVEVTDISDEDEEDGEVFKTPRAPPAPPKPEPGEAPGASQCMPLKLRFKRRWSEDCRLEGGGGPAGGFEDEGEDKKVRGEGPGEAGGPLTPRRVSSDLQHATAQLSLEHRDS
Summary of the method: (§1)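 Yeast served to express human transcription factors as GST fusions, which were then captured on glutathione beads and labelled with DNA barcodes. Pooled with a tag-only sample, they were incubated with 200 nmole of a 16-mer random double-stranded DNA library for 30 min at room temperature in Tris/NaCl/DTT/glycerol buffer, washed, crosslinked with 0.1% formaldehyde, ligated by proximity, amplified by PCR and sequenced. Dividing each hexamer's read frequency for a factor by its frequency for the tag-only sample gives the binding signal.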

ETV3L = molecular target: T2, ETV3L (Homo sapiens, UniProt Q6ZN32 1-361)
T2 sequence: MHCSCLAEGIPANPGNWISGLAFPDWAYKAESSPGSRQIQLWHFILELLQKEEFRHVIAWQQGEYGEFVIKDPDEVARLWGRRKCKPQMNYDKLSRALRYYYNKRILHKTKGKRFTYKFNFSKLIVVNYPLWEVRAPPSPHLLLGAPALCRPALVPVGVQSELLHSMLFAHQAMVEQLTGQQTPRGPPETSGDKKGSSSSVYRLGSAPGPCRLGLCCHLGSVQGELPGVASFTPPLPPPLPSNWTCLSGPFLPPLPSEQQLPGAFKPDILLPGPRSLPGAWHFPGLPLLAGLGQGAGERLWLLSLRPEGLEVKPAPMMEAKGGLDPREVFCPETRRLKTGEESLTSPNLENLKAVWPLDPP
Summary of the method: as §1

ETS2 = molecular target: T3, ETS2 (Homo sapiens, UniProt P15036 1-469)
T3 sequence: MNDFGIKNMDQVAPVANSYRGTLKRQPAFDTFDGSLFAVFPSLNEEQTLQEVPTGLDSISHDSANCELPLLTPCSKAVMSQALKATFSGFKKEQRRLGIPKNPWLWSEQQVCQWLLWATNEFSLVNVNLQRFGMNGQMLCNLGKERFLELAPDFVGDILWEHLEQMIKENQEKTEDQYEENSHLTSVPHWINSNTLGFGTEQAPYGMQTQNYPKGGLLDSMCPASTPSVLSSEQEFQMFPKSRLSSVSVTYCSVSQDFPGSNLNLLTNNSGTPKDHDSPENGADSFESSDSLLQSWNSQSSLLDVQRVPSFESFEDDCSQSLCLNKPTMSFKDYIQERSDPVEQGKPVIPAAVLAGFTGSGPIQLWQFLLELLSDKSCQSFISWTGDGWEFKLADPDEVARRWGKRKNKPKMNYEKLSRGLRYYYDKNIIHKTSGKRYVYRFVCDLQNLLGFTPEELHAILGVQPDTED
Summary of the method: as §1

SPDEF = molecular target: T4, SPDEF (Homo sapiens, UniProt O95238 1-335)
T4 sequence: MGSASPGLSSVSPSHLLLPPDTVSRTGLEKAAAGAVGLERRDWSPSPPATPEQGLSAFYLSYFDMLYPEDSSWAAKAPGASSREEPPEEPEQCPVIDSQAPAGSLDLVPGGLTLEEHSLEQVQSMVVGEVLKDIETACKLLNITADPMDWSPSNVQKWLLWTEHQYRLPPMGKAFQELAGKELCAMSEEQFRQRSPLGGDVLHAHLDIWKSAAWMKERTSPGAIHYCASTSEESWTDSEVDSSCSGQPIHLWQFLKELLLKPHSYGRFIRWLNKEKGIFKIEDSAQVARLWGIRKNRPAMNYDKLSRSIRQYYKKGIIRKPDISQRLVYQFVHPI
Summary of the method: as §1

ETV7 = molecular target: T5, ETV7 (Homo sapiens, UniProt Q9Y603 1-341)
T5 sequence: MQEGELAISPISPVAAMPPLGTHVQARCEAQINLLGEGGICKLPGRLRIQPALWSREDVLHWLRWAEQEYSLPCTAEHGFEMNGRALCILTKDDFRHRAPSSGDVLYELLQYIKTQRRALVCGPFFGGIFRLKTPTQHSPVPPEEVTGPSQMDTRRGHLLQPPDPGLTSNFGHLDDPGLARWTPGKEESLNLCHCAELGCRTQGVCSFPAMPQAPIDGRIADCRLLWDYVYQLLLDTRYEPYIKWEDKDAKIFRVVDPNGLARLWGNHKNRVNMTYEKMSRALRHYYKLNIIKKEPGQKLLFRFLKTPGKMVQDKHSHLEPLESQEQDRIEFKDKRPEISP
Summary of the method: as §1

ELF5 = molecular target: T6, ELF5 (Homo sapiens, UniProt Q9UKW6-2 1-255)
T6 sequence: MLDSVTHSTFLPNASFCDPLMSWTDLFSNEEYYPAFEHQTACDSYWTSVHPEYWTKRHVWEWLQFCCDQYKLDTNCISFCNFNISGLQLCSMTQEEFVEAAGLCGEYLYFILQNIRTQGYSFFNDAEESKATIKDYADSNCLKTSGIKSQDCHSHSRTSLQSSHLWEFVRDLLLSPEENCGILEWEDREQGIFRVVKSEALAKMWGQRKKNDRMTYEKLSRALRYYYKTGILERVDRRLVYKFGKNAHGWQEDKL
Summary of the method: as §1

ETV3 = molecular target: T7, ETV3 (Homo sapiens, UniProt P41162-2 1-143)
T7 sequence: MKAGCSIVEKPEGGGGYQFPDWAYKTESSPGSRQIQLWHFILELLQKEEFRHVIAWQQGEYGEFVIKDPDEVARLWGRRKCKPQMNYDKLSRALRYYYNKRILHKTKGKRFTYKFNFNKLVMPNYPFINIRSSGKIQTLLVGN
Summary of the method: as §1

ETV6 = ETV6 (Homo sapiens, UniProt P41212 1-452)
Chain of ETV6 (P41212 whole entry): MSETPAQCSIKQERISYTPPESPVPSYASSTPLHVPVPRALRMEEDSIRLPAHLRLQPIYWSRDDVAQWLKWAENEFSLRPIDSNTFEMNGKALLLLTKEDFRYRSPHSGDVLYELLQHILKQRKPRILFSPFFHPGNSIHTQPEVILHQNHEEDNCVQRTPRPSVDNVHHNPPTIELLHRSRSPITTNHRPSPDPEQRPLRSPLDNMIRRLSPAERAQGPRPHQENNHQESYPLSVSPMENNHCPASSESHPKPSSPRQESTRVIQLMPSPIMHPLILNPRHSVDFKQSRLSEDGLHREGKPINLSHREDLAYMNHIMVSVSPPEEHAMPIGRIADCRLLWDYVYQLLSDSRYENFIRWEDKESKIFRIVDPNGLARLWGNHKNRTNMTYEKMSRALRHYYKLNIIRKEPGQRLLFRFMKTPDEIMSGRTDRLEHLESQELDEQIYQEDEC
Summary of the method: as §1

Sequence | binding signal (ERF) | binding signal (ETV3L) | binding signal (ETS2) | binding signal (SPDEF) | binding signal (ETV7) | binding signal (ELF5) | binding signal (ETV3) | binding signal (ETV6)
AAAATG | 1.21 fold enrichment (6-mer frequency, TF over GST control) | 1.24 fold enrichment (6-mer frequency, TF over GST control) | 1.21 fold enrichment (6-mer frequency, TF over GST control) | 1.08 fold enrichment (6-mer frequency, TF over GST control) | 1.28 fold enrichment (6-mer frequency, TF over GST control) | 1.24 fold enrichment (6-mer frequency, TF over GST control) | 1.2 fold enrichment (6-mer frequency, TF over GST control) | 1.24 fold enrichment (6-mer frequency, TF over GST control)
TCACCA | 1.12 fold enrichment (6-mer frequency, TF over GST control) | 1.16 fold enrichment (6-mer frequency, TF over GST control) | 1.08 fold enrichment (6-mer frequency, TF over GST control) | 1.13 fold enrichment (6-mer frequency, TF over GST control) | 1.04 fold enrichment (6-mer frequency, TF over GST control) | 1.07 fold enrichment (6-mer frequency, TF over GST control) | 1.19 fold enrichment (6-mer frequency, TF over GST control) | 1.08 fold enrichment (6-mer frequency, TF over GST control)
AATGCT | 1.16 fold enrichment (6-mer frequency, TF over GST control) | 1.15 fold enrichment (6-mer frequency, TF over GST control) | 1.2 fold enrichment (6-mer frequency, TF over GST control) | 1.11 fold enrichment (6-mer frequency, TF over GST control) | 1.1 fold enrichment (6-mer frequency, TF over GST control) | 1.24 fold enrichment (6-mer frequency, TF over GST control) | 1.14 fold enrichment (6-mer frequency, TF over GST control) | 1.32 fold enrichment (6-mer frequency, TF over GST control)
GAAAAT | 1.18 fold enrichment (6-mer frequency, TF over GST control) | 1.15 fold enrichment (6-mer frequency, TF over GST control) | 1.13 fold enrichment (6-mer frequency, TF over GST control) | 1.05 fold enrichment (6-mer frequency, TF over GST control) | 1.2 fold enrichment (6-mer frequency, TF over GST control) | 1.17 fold enrichment (6-mer frequency, TF over GST control) | 1.07 fold enrichment (6-mer frequency, TF over GST control) | 1.19 fold enrichment (6-mer frequency, TF over GST control)
TCTTCC | 2.26 fold enrichment (6-mer frequency, TF over GST control) | 2.66 fold enrichment (6-mer frequency, TF over GST control) | 2.8 fold enrichment (6-mer frequency, TF over GST control) | 2.45 fold enrichment (6-mer frequency, TF over GST control) | 2.35 fold enrichment (6-mer frequency, TF over GST control) | 4.14 fold enrichment (6-mer frequency, TF over GST control) | 2.74 fold enrichment (6-mer frequency, TF over GST control) | 2.8 fold enrichment (6-mer frequency, TF over GST control)
ATTATA | 1.3 fold enrichment (6-mer frequency, TF over GST control) | 1.33 fold enrichment (6-mer frequency, TF over GST control) | 1.37 fold enrichment (6-mer frequency, TF over GST control) | 1.23 fold enrichment (6-mer frequency, TF over GST control) | 1.37 fold enrichment (6-mer frequency, TF over GST control) | 1.24 fold enrichment (6-mer frequency, TF over GST control) | 1.28 fold enrichment (6-mer frequency, TF over GST control) | 1.3 fold enrichment (6-mer frequency, TF over GST control)
GGGCCT | 1.37 fold enrichment (6-mer frequency, TF over GST control) | 1.21 fold enrichment (6-mer frequency, TF over GST control) | 1.21 fold enrichment (6-mer frequency, TF over GST control) | 1.24 fold enrichment (6-mer frequency, TF over GST control) | 1.24 fold enrichment (6-mer frequency, TF over GST control) | 1.17 fold enrichment (6-mer frequency, TF over GST control) | 1.21 fold enrichment (6-mer frequency, TF over GST control) | 1.21 fold enrichment (6-mer frequency, TF over GST control)
CCCCAT | 1.16 fold enrichment (6-mer frequency, TF over GST control) | 1.29 fold enrichment (6-mer frequency, TF over GST control) | 1.32 fold enrichment (6-mer frequency, TF over GST control) | 1.3 fold enrichment (6-mer frequency, TF over GST control) | 1.19 fold enrichment (6-mer frequency, TF over GST control) | 1.39 fold enrichment (6-mer frequency, TF over GST control) | 1.31 fold enrichment (6-mer frequency, TF over GST control) | 1.25 fold enrichment (6-mer frequency, TF over GST control)
AATGCC | 1.12 fold enrichment (6-mer frequency, TF over GST control) | 1.07 fold enrichment (6-mer frequency, TF over GST control) | 1.17 fold enrichment (6-mer frequency, TF over GST control) | 1.21 fold enrichment (6-mer frequency, TF over GST control) | 1.22 fold enrichment (6-mer frequency, TF over GST control) | 1.21 fold enrichment (6-mer frequency, TF over GST control) | 1.24 fold enrichment (6-mer frequency, TF over GST control) | 1.19 fold enrichment (6-mer frequency, TF over GST control)
